# The entries come from a sample that favours hits as a whole.
# Pf Dd2 growth: qHTS Primary assay for Inhibitors of Plasmodium falciparum Dd2 growth in vitro; P. falciparum Dd2 growth, SYBR Green, 72 h; Potency, µM (highest dose often 28.9 µM), for the others: at the highest dose activity, negative = inhibition, usual class: inhibitors; 120,000 compounds, 4.3% hits; active means well fitted inhibition curve with a large enough effect;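 further: plate controls were DMSO vehicle for no effect and reference drug for full effect; nearly all actives have a fitted effect of over 65% in size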
#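 Infected erythrocytes (Dd2, 0.3% parasitemia, 2.5% hematocrit final) are added to compound in RPMI-1640/Albumax II medium, grown 72 h at 37C in low oxygen, then lysed with saponin/Triton-X containing SYBR Green and read by fluorescence.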
# The depositor's hits bear a star; i = inactive; [ ] = dose if it differs, or a comment. Potency means the concentration at half of the fitted maximal effect.
SMILES,Pf Dd2 growth
O=C(NCc1ccc2c(c1)CCN2C(=O)c1ccncc1)c1ccccc1Br,-21%
CC(=O)NC1(C)CCCN(Cc2cc(Br)cs2)C1 (configuration not stated),i
CCn1c(SCc2ccccc2F)nc(=O)c2c(C(=O)OC)cc(C3CC3)nc21,i
COc1cc(C(=O)Nc2nc3nc(-c4ccccc4)cc(=O)n3[nH]2)cc(OC)c1OC,15%
COc1cccc(CN2CCOCCNC(=O)CC2)c1,-12%
Cc1ccc(S(=O)(=O)N(CC(=O)NCCSc2ccc(Cl)cc2)c2cccc(Cl)c2)cc1,i
CC1CCN(Cc2c(O)ccc3c(=O)c(Oc4ccccc4Cl)c(C(F)(F)F)oc23)CC1,0.63µM*
CCOC(=O)c1nc(Nc2ccc(C(=O)OCC(C)C)cc2)c2ccccc2n1,11µM*
Cc1ccc(C(=O)N2CCC3(CC2)N=C(c2ccc(Cl)cc2)NO3)cc1F,-12%
Cn1cc(CN2CCNc3cc(Nc4cccnc4)ncc3C2)cn1,-1%[44.1 µM]
O=C1[C@H]2CN(Cc3cccc(Cl)c3F)C[C@H]2C(=O)N1CCc1ccccc1,20%
Cc1noc(C)c1C(=O)NC1CCCc2c1[nH]c1c(Cl)cccc21 (configuration not stated),-8%
CN1CCCn2nc(C(=O)N(C)Cc3cc(-c4cccs4)n[nH]3)cc2C1,-4%
CCS(=O)(=O)N1CCCN(C)c2ccccc21,-19%
C[C@]1(CO)C2CC[C@@H](O)[C@@H](CC(=O)NCc3cccs3)[C@]2(C)CC[C@H]1OC(=O)NC1CCCCC1 (some centres not stated),11µM*
CN1Cc2ccccc2-n2ccnc2C12CCN(C(=O)c1cccc(F)c1)CC2,22%[5.79 µM]
O=C1CC(c2ccccc2)N(C(=O)NC2CCCCC2)CCCCCN1 (configuration not stated),-19%
COc1ccc(C(=O)NCCn2cc(SCC(=O)Nc3ccc(C)cc3)c3ccccc32)cc1,-28%
CC(CN1CCCC1)CN(C)c1nc(CCN)nc2ccccc12 (configuration not stated),-8%
COc1cccc(NC(CNS(=O)(=O)c2ccc(Cl)cc2)c2ccccc2)c1 (configuration not stated),-25%
Cc1cc(-c2nc3ncccc3o2)ccc1NC(=O)COc1cc(C)c(Cl)c(C)c1,4%
Cc1nc2c(C(=O)NCCc3ccc(Cl)cc3)c[nH]n2c(=O)c1Cc1ccc(Cl)cc1,38%[5.79 µM]
COCc1cc(C[C@@H]2C[C@H](NC(=O)CC(C)(C)C)C2(C)C)no1,-17%[44.1 µM]
COc1ccc2oc(=O)c(C(=O)NCCc3c(C)[nH]c4c(C)cccc34)cc2c1,13%
COc1cc2ncc(C(=O)c3ccc(C)cc3)c(N3CCCCC3)c2cc1OC,-12%
SMILES,Pf Dd2 growth
CC(C)NC(=O)NC[C@H]1C[C@@H]2CCN1C[C@@H]2c1cc(-c2ccc3ccccc3c2)nn1C,6.3µM*
COc1ccc(C(=O)Nc2ccc(S(=O)(=O)N(Cc3ccccc3)c3ccccc3)cc2)cc1,87%
COc1ccc(Nc2cnc3ccc(-c4ccc(F)cc4)nn23)cc1OC,2.8µM*
CCCc1ccc(-c2nc(C3CCOC3)no2)cc1 (configuration not stated),-4%
Cc1cc(C)c(S(=O)(=O)N2CC(c3nc(Cc4ccccc4)no3)C2)c(C)c1,-22%
COc1ccccc1N1CCN(CC[C@@H]2CC[C@H](O)[C@@H](C(=O)NC(C)C)O2)CC1,i
O=C(COc1ccc(Cl)cc1Cl)Nc1cccc2cccnc12,11%
CC(=O)NC1(C)CCN(Cc2ccc(-c3ccccc3Oc3ccccc3)cc2)C1 (configuration not stated),7.1µM*
COc1cc2c(cc1OC1CCCC1)NC(=O)C21CCN(Cc2ccncc2)CC1,-4%[44.1 µM]
Cc1ccc(Cn2c(CN3CCC(C(=O)NCc4ccccc4C)CC3)cc3ccccc32)cc1,-10%
O=C1NC(=NC2CCCC2)C2(CCCN(Cc3ccc(F)cc3)C2)N1c1cc(F)cc(F)c1 (configuration not stated),7.9µM*
O=C1SC(Nc2ccc(Cl)cc2)C(=O)N1Cc1ccccc1 (configuration not stated),i
COc1ccc(-c2nc3c(C)cccc3cc2CN2CCC(O)CC2)cc1OC,-7%
Cc1ccc(-c2nc3ccccc3[nH]2)cc1NC(=O)COc1cccc(C)c1C,7.1µM*
Cc1oc2c(c1C(=O)N1CCN(c3ccccc3)CC1)CN(Cc1ccc(F)cc1)CC2,11µM*
O=C(Nc1cccc(F)c1)[C@@H]1C[C@@H](c2ccc(F)cc2)N([S+](=O)([O-])c2cccnc2)C1,i
O=C(CC1CCCC1)N1[C@H]2CC[C@@H]1c1cnc(-c3ccccc3)nc1C2,13µM*
C[C@@H]1CN(C(=O)c2cnc3sccn3c2=O)C[C@@]1(O)C1CCC1,-2%
CN(C)c1ccc2ncc(Nc3cccc(C(F)(F)F)c3)n2n1,i
CCOc1ccccc1NC(=O)Nc1ccc2nc(N3CCN(C)CC3)cc(C)c2c1,0.45µM*
COc1ccc(OCc2nc3ccccc3n2Cc2ccc(C(C)(C)C)cc2)cc1,11µM*
CCCN(CC1CCOC1)S(=O)(=O)c1ccc(OC)c(OC)c1 (configuration not stated),14%[5.79 µM]
COc1ccc(N2CCN(Cc3nc4c(c(=O)[nH]c(=O)n4C)n3Cc3ccc(C)cc3)CC2)cc1,-2%
CC1(C)[C@H](Cc2cc(CCO)on2)C[C@@H]1NCc1ccco1,-27%[44.1 µM]
Cc1ccccc1NC(=O)Cn1nnc(C(=O)NCCc2ccccc2)c1N,-1%
SMILES,Pf Dd2 growth
CC(C)CCN1CCC2(C1)C(=NC1CCCC1)NC(=O)N2c1cc(F)cc(F)c1 (configuration not stated),8.9µM*
C=CCNC(=O)N1CC[C@H]2CC(=O)N(CCNC(C)=O)CC[C@H]2C1,28%[44.1 µM]
COCCC(=O)N1[C@H]2CC[C@@H]1c1cnc(-c3ccccc3)nc1C2,-15%
CCCNC(=O)O[C@@H]1CC[C@]2(C)[C@H](CC[C@@H](O)[C@H]2CC(=O)N2CCCCC2)[C@]1(C)CO,i
Cc1cccc(NC(=O)N2[C@H]3CC[C@@H]2c2cnc(C)nc2C3)c1,17%
Cc1ccc(CN2CCc3oc(C)c(C(=O)N4CCC(C(N)=O)CC4)c3C2)cc1,-20%

# High-throughput results from PubChem BioAssay.
